Experimental findings from PubChem BioAssay (NCATS) are described below.

In one test the test system is CRL-7250. Nature of the test: Cytotoxic Profiling of Annotated Libraries Using Quantitative High-Throughput Screening (AID 1296008). Further: potency means the concentration at half of the fitted maximal effect. On max response: on the % scale 0 is the no-effect control and ±100 the full control effect. The following applies: Five cell lines viability, CellTiter-Glo ATP luminescence, 48-72 h; max response: active compounds read low. Put shortly:
(§1)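 Compounds were pin-transferred onto cells and incubated 48 or 72 hr at 37 degree Celsius, 95% humidity. CellTiter-Glo was added, plates sat 10 min at room temperature, then ATP-coupled luminescence was imaged as the viability read-out.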
(In general: Cellular ATP, detected with luciferase, serves as a proxy for viable cell number.)

Another test has as its system HEK293. The description is as above. The settings on record: Five cell lines viability, CellTiter-Glo ATP luminescence, 48-72 h; max response: active compounds read low. Put shortly:
as §1

In test [1] the test system is HaCat. The test is described as above. The following applies: Five cell lines viability, CellTiter-Glo ATP luminescence, 48-72 h; max response: active compounds read low. Put shortly:
as §1

Another test deals with KB-3-1. Described as above. The settings on record: Five cell lines viability, CellTiter-Glo ATP luminescence, 48-72 h; max response: active compounds read low. Put shortly:
as §1

In the next test the test system is NIH3T3. The test is described as above. The following applies: Five cell lines viability, CellTiter-Glo ATP luminescence, 48-72 h; max response: active compounds read low. In outline:
as §1

The subject of test [2] is HACAT. Nature of the test: qHTS assay to identify novel small-molecules to repurpose for Merkel cell carcinoma treatment (AID 1296009). The following applies: MCC and control cell lines, CellTiter-Glo viability, 72 h; at 44.8 µM (top of the series) unless noted. In outline: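 Luminescence from CellTiter-Glo, read 10 min after addition at room temperature, reported viability following a 72 hr, 37 degree celsius treatment with NPC or MIPE compounds in titration; values normalized to plate controls.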
A general note: qHTS replaces the single test concentration by a dilution series.

Several values for one entry are separate records, joined by “and”; a condition that tells them apart may be missing. Equal entries are not always repeated. Inconclusive results are not listed. Unmarked numbers belong to inactive results. Activity calls are given as the source filed them. The call rests on the fitted dose curve; in most records, active means well fitted inhibition curve with a large enough effect; inconclusive means small, poorly fitted or top-dose-only effect; inactive means flat fitted curve, though single readings scatter.
Further: nearly all actives have a fitted effect of over 60% in size.

On to `CCOc1cc2ncc(C#N)c(Nc3ccc(OCc4ccccn4)c(Cl)c3)c2cc1NC(=O)C=CCN(C)C`, for which the Potency in the test on CRL-7250 is 1.05 µM (active); in the test with HEK293 it was 3.32 µM (active); with HaCat [1], 5.3 nM (active). For the same compound, the max response in the test on KB-3-1 was -18.5%.
Take `CC(Cc1ccc(O)c(O)c1)(NN)C(=O)O` (stereo not given): the compound was called inactive in the test on CRL-7250. Moreover, the max response is -17.2% in the test with HEK293, -11% in the test on HaCat [1], -1.08% with KB-3-1 and -2.89% with NIH3T3.
In the case of `O=C(C=Cc1ccc(CN(CCO)CCc2c[nH]c3ccccc23)cc1)NO`, the Potency was 0.833 µM (active) with CRL-7250; 0.372 µM (active) in the test on HEK293; 526 nM (active) in the test on HaCat [1]; 264 nM (active) with KB-3-1; 1050 nM (active) in the test on NIH3T3.
Turning to `COc1ccc(C=Cc2cc(OC)c(OC)c(OC)c2)cc1NC(=O)[C@H](N)CO`, the Potency in the test with CRL-7250 was 0.0332 µM (active); in the test with HEK293, 0.0037 µM (active); in the test with KB-3-1, 3 nM (active). For the same compound, the max response with HaCat [1] is 4.22%.
Regarding `CCc1nc(-c2cccc(C)c2)c(-c2ccnc(NC(=O)c3ccccc3)c2)s1`, the result with CRL-7250 was inactive. Further, the Potency with HEK293 was 14.8 µM (active). Further, the max response in the test with HaCat [1] is -12.8% and -8.84%; in the test with KB-3-1, -16.2%.
As to `Cc1cn([C@@H]2O[C@H](CO)[C@@H](O)[C@H]2F)c(=O)[nH]c1=O`, the max response in the test on CRL-7250 is -5.97%; in the test with HEK293, -1.3%; with HaCat [1], -13.3%. Besides, the call with KB-3-1 and in the test on NIH3T3 was inactive.
For `CC(C)(O)[C@H]1CC[C@@](C)([C@H]2[C@@H](O)C[C@@]3(C)[C@@H]4C[C@H](O[C@@H]5O[C@H](CO)[C@@H](O)[C@H](O)[C@@H]5O)[C@H]5C(C)(C)[C@@H](O[C@@H]6OC[C@@H](O)[C@H](O)[C@@H]6O)CC[C@@]56C[C@@]46CC[C@]23C)O1`, the compound was classed as inactive with CRL-7250 and in the test on NIH3T3. In addition, the max response with HEK293 is 2.98%; in the test with HaCat [1], -6.06%; with KB-3-1, 2.16%.
For the compound `Nc1nc(=O)n([C@H]2C[C@H](O)[C@@H](CO)O2)cc1F`, the compound was called inactive with CRL-7250. The Potency was 0.0743 µM (active) with HEK293, 11.8 nM (active) in the test with HaCat [1], 11800 nM (active) in the test with KB-3-1 and 8.3 nM (active) in the test on NIH3T3.
Regarding `COc1cc2c(Nc3ccc(Cl)c(Cl)c3F)ncnc2cc1OCC1C[C@@H]2CN(C)C[C@H]2C1`, the Potency is 9.35 µM (active) with CRL-7250, 4.69 µM (active) with HEK293 and 5900 nM (active) with KB-3-1. In the test with HaCat [1], the max response was -106%.
For the compound `O=C(Nc1ccc(Oc2ccnc3[nH]ccc23)c(F)c1)c1cccn(-c2ccc(F)cc2)c1=O`, the max response in the test with CRL-7250 was -4.56%; in the test on HEK293, 2.79%; with HaCat [1], 2.4%. Further, the outcome in the test with HaCat [1], with KB-3-1, in the test on NIH3T3 and in the test on HACAT [2] was inactive.
With `Nc1ncn([C@@H]2O[C@H](CO)[C@@H](O)[C@@H]2O)c(=O)n1`, the Potency in the test with CRL-7250 is 5.26 µM (active); with HEK293 it was 4.18 µM (active); in the test with KB-3-1, 8330 nM (active). In addition, in the test with HaCat [1], the max response was -5.4%.
Consider `C=CCNC1=C2C[C@@H](C)C[C@H](OC)[C@@H](O)[C@@H](C)C=C(C)[C@H](OC(N)=O)[C@@H](OC)C=CC=C(C)C(=O)NC(=CC1=O)C2=O`, for which the Potency is 0.296 µM (active) in the test on CRL-7250; 0.935 µM (active) with HEK293; 590 nM (active) in the test on HaCat [1]; 105 nM (active) with KB-3-1; 526 nM (active) in the test with NIH3T3.
Turning to `Cc1cnc(Nc2ccc(CN3CCOCC3)cc2)nc1Nc1cccc(S(=O)(=O)NC(C)(C)C)c1`, the Potency in the test with CRL-7250 is 3.32 µM (active) and 4.61 µM (active); in the test with HEK293 it was 3.66 µM (active); in the test with HaCat [1], 2.64 µM (active) and 2.31 µM (active); in the test on KB-3-1, 4.18 µM (active) and 1.46 µM (active).
For the compound `CNC(=O)c1cccc(-c2ccc3c(N4CCOC[C@H]4C)nc(N4CCOC[C@H]4C)nc3n2)c1`, the Potency is 0.0469 µM (active) in the test on CRL-7250; 0.105 µM (active) with HEK293; 10500 nM (active) in the test with HaCat [1]; 118 nM (active) in the test with KB-3-1; 418 nM (active) in the test on NIH3T3.
`O=C(O)c1ccc(Nc2ncc3c(n2)-c2ccc(Cl)cc2C(c2c(F)cccc2F)=NC3)cc1`: in the test with CRL-7250, the max response is 0.615% and the call was inactive. Moreover, in the test on HaCat [1], the Potency is 9200 nM (active). Moreover, the Potency with KB-3-1 was 18.7 µM (active) and 5.8 µM (active).
`c1cncc(CN2CCC(n3ncc4c(N5CCOCC5)nc(-c5ccc6[nH]ccc6c5)nc43)CC2)c1`: the Potency in the test on CRL-7250 was 4.18 µM (active) and 7.31 µM (active); with HEK293, 5.8 µM (active); with HaCat [1], 14.8 µM (active) and 18.4 µM (active); in the test on KB-3-1, 10300 nM (active); with NIH3T3 it was 9.35 µM (active) and 5.17 µM (active).
With `CC(=O)OCC(=O)[C@@]12N=C(C)O[C@H]1C[C@H]1[C@@H]3CCC4=CC(=O)C=C[C@]4(C)[C@@H]3[C@@H](O)C[C@@]12C`, the max response is 0.387% in the test with CRL-7250; -6.3% with HEK293; -2.39% with HaCat [1]; 7.6% in the test on KB-3-1; -3.36% in the test on NIH3T3.
For `CC(=O)OC[C@@H]1O[C@@H](n2ccc(=O)[nH]c2=O)[C@H](OC(C)=O)[C@H]1OC(C)=O`, the max response is -3.38% in the test with CRL-7250; -0.274% in the test on HEK293; -10.5% in the test with HaCat [1]; -0.144% in the test with KB-3-1; -12.5% in the test with NIH3T3.
With `COc1cccc2c1C(=O)c1c(O)c3c(c(O)c1C2=O)C[C@@](O)(C(=O)CO)C[C@@H]3O[C@H]1C[C@H](N)[C@@H](O)[C@H](C)O1`, the Potency with CRL-7250 was 1.18 µM (active); with HEK293, 0.132 µM (active); with HaCat [1], 372 nM (active); in the test with KB-3-1 it was 743 nM (active); in the test with NIH3T3, 235 nM (active).
